Compound activity: PubChem BioAssay, National Center for Advancing Translational Sciences (NCATS)
IL2 activator: activates IL-2 in a cell-based reporter assay | IL-2 activation reporter assay, cell-based qHTS; stimulated with anti-CD3/CD4/CD28 beads; in transgenic mouse T cells | actives 0.065% (n = 360,000) | activation, % (series mostly up to about 46 µM); in the data active means activation above about 50%; inconclusive means mostly about 30% to 49%; further: 0% is about no effect
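Using fluorescent plate cytometry, EGFP and DsRed are detected in transgenic mouse T cells stimulated 18 h at 37 degrees C with antibody-coated beads after 60 min compound pretreatment.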
PKM2 activator: activators of human pyruvate kinase M2; P14618; AID 1631; Potency, µM (titrated, usually from 57.5 µM), for the others: top-dose activation, usual class: activators; purified PKM2, Kinase-Glo ATP luminescence, activation; response scale: 0% is enzyme alone, no compound; actives 0.34% (n = 260,000); further: potency means the concentration at half of the fitted maximal effect; on the % scale 0 is the no-effect control and ±100 the full control effect; nearly all actives have a fitted effect of over 55% in size
Target sequence (P14618 whole entry, looked up): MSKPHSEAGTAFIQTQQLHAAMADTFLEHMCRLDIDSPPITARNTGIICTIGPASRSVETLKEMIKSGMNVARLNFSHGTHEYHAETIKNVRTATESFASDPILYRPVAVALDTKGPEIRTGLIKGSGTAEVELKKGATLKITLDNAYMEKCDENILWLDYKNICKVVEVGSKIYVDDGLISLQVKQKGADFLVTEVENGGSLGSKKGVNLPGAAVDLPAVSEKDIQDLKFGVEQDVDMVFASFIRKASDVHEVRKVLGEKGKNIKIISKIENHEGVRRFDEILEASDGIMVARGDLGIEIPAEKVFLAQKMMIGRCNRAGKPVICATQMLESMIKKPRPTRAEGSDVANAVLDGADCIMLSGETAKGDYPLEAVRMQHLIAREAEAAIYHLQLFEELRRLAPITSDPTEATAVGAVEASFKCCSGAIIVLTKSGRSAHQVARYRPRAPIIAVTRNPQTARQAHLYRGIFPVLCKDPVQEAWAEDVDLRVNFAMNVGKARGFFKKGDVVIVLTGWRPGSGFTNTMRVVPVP
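Kinase-Glo luminescence reports ATP generated from ADP (0.1 mM) and PEP (0.5 mM) by purified hPK-M2 after 1 h at room temperature, pH 7.2 imidazole buffer; intermediate enzyme activity allows detecting inhibitors and activators.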
Vif-A3G inh: blocks the Vif interaction with human APOBEC3G; Q9HC16; HeLa A3G-eYFP + Vif (tagged APOBEC3G with the HIV-1 protein that degrades it), YFP fluorescence, overnight; Potency, µM (doses to about 46.1 µM), for the others: top-dose activity, negative = active, actives largely listed as inhibitors; actives 0.076% (n = 410,000); AID 602310; further: potency means the concentration at half of the fitted maximal effect; on the % scale 0 is the no-effect control and ±100 the full control effect; nearly all actives have a fitted effect of over 60% in size
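Read-out is eYFP fluorescence (Ex 488/Em 500-530) from Vif-expressing HeLa A3G-eYFP cells; more signal means A3G escaped Vif-mediated degradation. Cells plated overnight, compound pinned in, incubated overnight at 37 deg C.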
Vif-APOBEC3F blk: inhibitors of Vif-A3F interaction | actives 0.2% (n = 390,000) | HeLa A3F-eYFP + Vif (tagged APOBEC3F with the HIV-1 protein that degrades it), YFP fluorescence increase | Potency, µM (series often up to 46.1 µM), inactives show top-dose activity, negative = active | AID 602313; further: potency means the concentration at half of the fitted maximal effect; % of control where 0% means no effect; nearly all actives have a fitted effect of over 65% in size
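HeLa cells stably expressing Vif plus C-terminally eYFP-tagged A3F were seeded, incubated overnight at 37 deg C, dosed with compound, incubated overnight again at 37 deg C. Yellow fluorescence (Ex 488/Em 500-530) reported blocked Vif-mediated A3F-eYFP degradation.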
* hit, by the source's call; ? = inconclusive; · = not tested or not shown. This is a sample that favours compounds with a hit; in the whole collection about 0.53% have one here. Unless noted, the call rests on the fitted dose curve; in most records, active means well fitted curve in the direction sought with a large enough effect; inconclusive means small, poorly fitted or top-dose-only effect, or another doubt; inactive means no such curve, though single readings can be large; an effect the other way counts as inactive or inconclusive.

SMILES	IL2 activator	PKM2 activator	Vif-A3G inh	Vif-APOBEC3F blk
Cc1cc(N2CCCC2)ccc1/C=C1/C(=O)N(C)C(=S)N1C	-7.7	-2.0%	?	11.2µM*
Nc1c(C(=O)Nc2ccc(S(=O)(=O)N3CCCC3)cc2)sc2nc3ccc(OC(F)(F)F)cc3cc12	21.7	-0.4%	?	22.4µM*
COc1ccc(S(=O)(=O)N(C)c2ccc(C(=O)NCc3ccco3)cc2)cc1	0.4	12.6µM*	-3.2%	-9.7%
c1cncc(-c2nn3c(Cn4cnc5ccccc54)nnc3s2)c1	-0.2	?	4.1%	-11.2%
Cc1cccc(C)c1NC(=O)CSc1nnc(-c2ccco2)c(-c2ccco2)n1	-0.4	11.2µM*	-4.0%	1.4%
O=c1c2cc(Br)ccc2[nH]c(=S)n1Cc1cccnc1	-0.6	?	-3.3%	-2.3%
CCCCN(C)C1=CC2=CC(=C(C#N)C#N)CCC2CC1 (stereo unspecified)	-4.9	0.2%	3.2%	-17.9%
O=c1c2ccccc2sc2ccc(NCCCN3CCOCC3)cc12	-0.5	·	?	22.4µM*
COc1cc2c3nnc(-c4ccccc4)c-3cn(Cc3ccccc3F)c2cc1OC	175.6*	11.2%	?	?
CCOC(=O)c1c(-c2ccc(C)o2)csc1NC(=O)CN1CCCCC1	-6.2	27.4%	-1.2%	1.5%
CC(C)CC(=O)N1CCN(S(=O)(=O)c2ccc(Cl)cc2)CC1	-1.5	9.2%	3.1%	1.5%
Nc1nonc1-c1nc2ccccc2n1CC(=O)Nc1cccc(C(F)(F)F)c1	·	·	?	25.1µM*
CN(C)c1cccc(CNC(=O)c2csc(COCCO)n2)c1	-0.4	·	3.7%	·
O=C(NCc1ccccc1Cl)C1CCN(S(=O)(=O)c2cccs2)CC1	0.0	10µM*	-0.5%	-22.5%
Cc1cccc(C)c1Nc1nc2ccccc2nc1NS(=O)(=O)c1ccccc1	·	·	-14.5%	11.2µM*
Cc1ccc(S(=O)(=O)N2CCN(c3nc(-c4ccc(CN5CCNCC5)s4)nc4ccccc34)CC2)cc1	·	·	-2.7%	·
O=C(CCCn1c(=O)c2sccc2n(Cc2cccc(Cl)c2)c1=O)NCc1ccc2c(c1)OCO2	·	·	-10.0%	?
CC(=O)Nc1ccc(C2=CC(=O)C[C@H](c3ccc(Cl)cc3)C2)cc1	0.1	·	?	22.4µM*
CCOc1ccc(NC(=O)[C@H](Cc2ccccc2)N2Cc3ccccc3C2=O)cc1	·	·	-0.5%	-2.0%
CCC1C/C(=C\c2cc(OC)c(OC)cc2OC)C(=O)/C(=C/c2cc(OC)c(OC)cc2OC)C1 (stereo unspecified)	-2.0	·	?	?
O=C(NCC1CCCO1)c1cccc2c1C(=O)c1ccc(N3CCC(Cc4ccccc4)CC3)cc1S2(=O)=O (stereo unspecified)	2.7	·	?	25.1µM*
COc1ccc2c(c1)N(C)/C(=C/c1cccc[n+]1C)S2	21.7	·	12.6µM*	?
CN(C)c1ccc(/C=C/c2ccnc3c(O)cccc23)cc1	·	·	-11.4%	·
CCN(CC(=O)NCc1ccc(F)cc1)C(=O)/C=C/c1ccco1	-1.5	12.6µM*	-3.0%	-7.5%
Cc1ccccc1OCC(=O)Nc1nnc(SCc2cc(=O)n3cccc(C)c3n2)s1	·	·	-3.4%	-4.1%
SMILES	IL2 activator	PKM2 activator	Vif-A3G inh	Vif-APOBEC3F blk
O=[N+]([O-])c1cccc(S(=O)(=O)Nc2nc3ccccc3nc2Nc2cccc(S(=O)(=O)N3CCCCC3)c2)c1	-0.6	-7.4%	1.3%	0.3%
CCc1ccccc1N=Cc1c(C)c(C#N)c2[nH]c3ccccc3n2c1=O	123.4*	·	-3.4%	4.2%
Cc1ccc(S(=O)(=O)N2CCCN(S(=O)(=O)c3ccc(C)c(C)c3)CC2)cc1C	-0.5	2.24µM*	2.0%	3.4%
COc1cc(C(=O)N2CCN(CCc3ccccn3)CC2)cc(OC)c1OC	·	·	-2.2%	-4.8%
CSc1ccc(/C=C2\C=Cc3ccccc32)cc1	·	·	1.6%	·
Cc1occc1-c1nnc(SCC(=O)N2CCOCC2)n1CC(C)C	0.8	-2.1%	4.4%	2.7%
Cc1cnc2ccccc2c1C	·	·	-3.0%	·
CCCCn1c(=O)[nH]c(=O)c2c1nc(-c1ccc(-c3ccccc3Br)o1)n2CC	2.5	15.8µM*	-1.2%	-1.1%
O=C(c1ccc(Cn2cc(Cl)cn2)cc1)N1CCN(c2ccccc2)CC1	-4.2	15.8µM*	?	0.0%
Cc1[nH]n(-c2ccccc2)c(=O)c1C=Nc1ccc2[nH]c(=O)[nH]c2c1	52.0*	-4.5%	0.2%	2.5%
